In PubChem BioAssay AID1347404 (Pan Lab, Icahn School of Medicine at Mount Sinai, 2020):
About 860 (0.61%) of roughly 140,000 compounds were called active. Many of the other results were omitted from the sample, so actives are more common in it than they were. Values without a mark were called inactive. No stated cut-off is given here; in the data, active means inhibition above about 25%; inactive means the rest.

Target: E3 ubiquitin-protein ligase RBX1 (Homo sapiens) + Cullin-1 (Homo sapiens) (UniProt P62877+Q13616)
Assay: inhibitors of human ROC1-CUL1 ubiquitin ligase activity (AID 1347404)
Conditions: in vitro K48 di-Ub FRET, acceptor:donor ratio, 45 min; at 10 µM; hits give high values

Sequence of E3 ubiquitin-protein ligase RBX1 (Homo sapiens) + Cullin-1 (Homo sapiens) (P62877 whole entry, looked up): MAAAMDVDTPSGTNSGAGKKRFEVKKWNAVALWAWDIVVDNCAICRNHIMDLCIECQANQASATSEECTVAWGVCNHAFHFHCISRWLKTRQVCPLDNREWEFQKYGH
Sequence of E3 ubiquitin-protein ligase RBX1 (Homo sapiens) + Cullin-1 (Homo sapiens) (Q13616 whole entry, looked up): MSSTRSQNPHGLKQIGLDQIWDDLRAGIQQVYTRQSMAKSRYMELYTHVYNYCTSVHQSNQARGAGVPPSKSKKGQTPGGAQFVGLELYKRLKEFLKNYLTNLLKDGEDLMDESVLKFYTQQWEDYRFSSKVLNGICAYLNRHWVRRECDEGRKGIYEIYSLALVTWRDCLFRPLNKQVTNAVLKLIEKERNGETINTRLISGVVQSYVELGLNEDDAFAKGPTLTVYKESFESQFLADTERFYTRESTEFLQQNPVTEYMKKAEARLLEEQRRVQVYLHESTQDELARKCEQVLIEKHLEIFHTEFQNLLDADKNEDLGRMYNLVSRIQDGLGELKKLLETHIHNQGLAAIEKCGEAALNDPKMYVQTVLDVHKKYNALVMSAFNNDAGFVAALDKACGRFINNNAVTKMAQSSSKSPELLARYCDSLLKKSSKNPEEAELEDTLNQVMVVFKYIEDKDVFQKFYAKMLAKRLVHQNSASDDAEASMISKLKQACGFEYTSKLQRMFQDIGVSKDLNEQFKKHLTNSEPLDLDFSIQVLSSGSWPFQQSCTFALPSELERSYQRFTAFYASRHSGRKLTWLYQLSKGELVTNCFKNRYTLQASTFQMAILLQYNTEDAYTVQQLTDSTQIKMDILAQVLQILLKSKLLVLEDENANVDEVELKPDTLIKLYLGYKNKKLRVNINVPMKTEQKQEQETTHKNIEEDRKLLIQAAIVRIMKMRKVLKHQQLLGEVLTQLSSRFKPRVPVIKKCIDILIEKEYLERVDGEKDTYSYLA

Compound | inhibition
O=C(OCc1ccccc1)c1ccc(O)c(O)c1 | 43% (active)
CCOc1cc(/C=C2/C(=O)NN(c3ccc(CC)cc3)C2=O)c(Br)c(Br)c1O | 54.1% (active)
COC(=O)COc1ccc(/C=N/NC(=O)c2ccc(N(Cc3ccccc3Cl)S(C)(=O)=O)cc2)cc1 | -4.5%
Clc1ccc(C2=CSC3=Nc4cccc5cccc(c45)N23)cc1 | 86.8% (active)
CCN(CC1CCCN(CCc2cccc(OC)c2)C1)C1CCN(C(C)=O)CC1 (configuration not stated) | -12.6%
O=C(OCc1ccc(Br)cc1)c1ccccc1C(=O)c1ccccc1 | 3.15%
O=C(Nc1ccc(S(=O)(=O)O)c2ccccc12)c1ccc(C(=O)Nc2ccc(S(=O)(=O)O)c3ccccc23)cc1 | 2.57%
CC(C)NC(=O)Cc1coc2ccc(C(C)(C)C)cc12 | 5.19%
Cc1nc2c(sc3nc4ccccc4nc32)c(=O)[nH]1 | -2.71%
Nc1nc2cccnc2cc1Br | 1.54%
COC(=O)C1=C(C)O[C@]23CCC[C@]12CC(=O)C3 | 2.4%
O=C(c1nn2c(C(F)(F)F)c3c(nc2c1Cl)-c1ccccc1CC3)N1CCN(c2ccc(F)cc2)CC1 | -4.56%
COCCN(CC1CCN(Cc2ccccc2F)CC1)C(=O)CCCN1CCCCC1=O | 14.5%
COC(=O)c1cccc(COC(=O)c2ccc(NC(C)=O)cc2)c1 | 1.6%
CCN(CC1CCN(C2CCN(C)CC2)CC1)C(=O)c1occc1C | 9.69%
Nc1nc2c(ncn2S(=O)(=O)c2ccc(C(=O)O)cc2)c(=O)[nH]1 | 7.51%
CCOC(=O)C1=C(C)N=c2s/c(=C\c3cc(C)n(-c4ccc(Br)cc4)c3C)c(=O)n2C1c1ccccc1Cl (configuration not stated) | -10.4%
Cc1ccc(C2=NC(=O)OC2(C)C)c(C)c1 | 2.99%
CCCCc1nnc(SCC2=Nc3ccc(F)cc3C(=O)C2)n1C | -6.52%
COc1cc(OC)c(OC)cc1CN1CC[C@@H](N2CCC(O)CC2)[C@H](O)C1 | 13%
C=CCC(=O)N1CCC(C2CCN(Cc3cccnc3)CC2)C1 (configuration not stated) | 0.333%

Compound | inhibition
Cc1ccc(-n2c(C)cc(/C=C3/C(=O)NC(=S)N(c4ccc(Br)cc4)C3=O)c2C)cc1 | -0.744%
O=C([O-])c1ccc(C[n+]2c3ccccc3n3nc4c(cc32)c2cccc3cccc4c32)cc1 | -16.8%
CCOC(=O)C1(CCOC)CCN(Cc2ccc(C#CCCO)cc2)CC1 | -1.32%
CCN(CC)C(=O)c1sc(NC(=O)C(Sc2ccccc2)c2ccccc2)c(C#N)c1C (configuration not stated) | 2.76%
Cc1cc(O)c(C(=O)C2=CSc3nnc(-c4ccccc4)n3N=C2)cc1Cl | 2.34%
O=C(O)c1cc(-c2ccc(CC3=NC(=S)N(c4ccc(Cl)cc4)C3=O)o2)ccc1Cl | 101% (active)
C=CCn1c(SCC(=O)c2ccccc2)nc2ccccc2c1=O | 2.49%
COc1cccc(OC/C=C/CN2CCN(C)CC2)c1 | -3.35%
CCc1ccc(-c2cc(C(F)(F)F)n3nc(C(=O)N(C)Cc4cnn(C)c4C)cc3n2)s1 | -10.3%
CCCNC(=O)c1nnn(-c2ccc(C)cc2)c1C | 2.76%
COc1cc(/C=C(/C)[N+](=O)[O-])c2c(c1Br)CCCO2 | -18%
O=C(Nc1ccccc1Cl)c1cc(-c2ccc(Cl)s2)nc2ccccc12 | -7.97%
Cc1cc(OC(C)C(=O)N2CCN(c3ccccc3)CC2)cc(C)c1Cl (configuration not stated) | 12.3%
N#CC1=C2c3ccccc3CCC2C(c2ccco2)=NC1=O (configuration not stated) | 42% (active)
C=CCNC(=O)C1CCN(S(=O)(=O)N(C)C)CC1 | 8.77%
Cc1ccc2nc(CNC(=O)Cn3nnnc3CN3CCC(C)CC3)cn2c1 | -3.66%
Clc1ccc(-c2csc(NN=C3c4ccccc4-c4ccccc43)n2)cc1 | -3.38%
O=C([C@@H]1C[C@H]1c1ccccc1)N1CCOc2ccc(CN3CCN(c4ncccn4)CC3)cc2C1 | -2.65%
O=C(NC1CCCN(CCc2ccccc2)C1)c1cccc(N2CCOCC2)c1 (configuration not stated) | 5.73%
Cc1ccc(CCC(=O)NCc2ccc(Cl)cc2)cc1 | -2.97%
COC(=O)c1ccccc1NC(=O)CCCC(=O)OCC(=O)c1ccc(Br)cc1 | 1.86%
